SMILES strings stand for the structures. Inconclusive results are not listed. A number with no mark means an inactive call. The source made the active and inactive calls. Calls follow the shape of the dose curve; as a rule, active = well fitted curve in the direction sought with a large enough effect in the repeat runs; inconclusive = weak or mixed curves; inactive = no such curve, though single readings can be large; an effect the other way counts as inactive or inconclusive.
% is scaled to controls: 0 for no effect and ±100 for the full control effect; potency is read from the fitted curve at half-maximal effect.
Also: nearly all actives have a fitted effect of over 55% in size.

Chain of Cytochrome P450 2C9 (Homo sapiens) (P11712 whole entry, looked up): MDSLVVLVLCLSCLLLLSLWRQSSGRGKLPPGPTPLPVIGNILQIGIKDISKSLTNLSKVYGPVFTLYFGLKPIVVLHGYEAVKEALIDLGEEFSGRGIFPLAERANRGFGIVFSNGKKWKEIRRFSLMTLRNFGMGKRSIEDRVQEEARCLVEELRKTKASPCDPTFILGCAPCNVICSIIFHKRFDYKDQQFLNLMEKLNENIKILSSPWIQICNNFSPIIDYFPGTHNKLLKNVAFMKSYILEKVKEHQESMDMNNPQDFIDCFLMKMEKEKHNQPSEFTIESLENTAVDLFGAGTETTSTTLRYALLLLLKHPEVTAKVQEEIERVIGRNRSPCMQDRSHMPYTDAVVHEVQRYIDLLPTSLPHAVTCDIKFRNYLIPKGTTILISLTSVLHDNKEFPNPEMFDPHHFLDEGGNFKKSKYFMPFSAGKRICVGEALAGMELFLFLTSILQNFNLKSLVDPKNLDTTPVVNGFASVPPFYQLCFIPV
Chain of Cytochrome P450 2D6 (Homo sapiens) (P10635 whole entry, looked up): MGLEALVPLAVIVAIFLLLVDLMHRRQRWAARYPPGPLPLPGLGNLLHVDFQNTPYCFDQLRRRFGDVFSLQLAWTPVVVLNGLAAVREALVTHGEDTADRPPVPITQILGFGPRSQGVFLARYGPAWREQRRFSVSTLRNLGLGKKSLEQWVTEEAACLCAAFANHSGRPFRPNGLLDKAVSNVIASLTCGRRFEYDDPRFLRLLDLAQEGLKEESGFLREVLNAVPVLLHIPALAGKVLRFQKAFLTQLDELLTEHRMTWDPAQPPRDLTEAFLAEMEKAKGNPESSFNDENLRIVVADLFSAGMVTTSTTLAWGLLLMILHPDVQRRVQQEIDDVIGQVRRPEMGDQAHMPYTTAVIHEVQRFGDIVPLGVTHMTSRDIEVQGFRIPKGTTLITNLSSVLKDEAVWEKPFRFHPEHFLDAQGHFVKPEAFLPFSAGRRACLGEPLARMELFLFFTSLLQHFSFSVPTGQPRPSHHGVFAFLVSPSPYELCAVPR

One experiment addresses Cytochrome P450 2D6 (Homo sapiens) (UniProt P10635). The experiment is described as follows: Cytochrome P450 family 2 subfamily D member 6 (CYP2D6) small molecule antagonists: luciferase biochemical (cell-free) qHTS assay (AID 1645840). As to conditions: P450-Glo CYP2D6 enzyme, luciferin luminescence, 1 h; series mostly up to 57.4 µM; activity change, negative = inhibition: at the top concentration. The gist of the method:
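P450-Glo luminescent screen: recombinant CYP2D6 enzyme–proluciferin substrate mix preincubated with compound 10 min at room temperature, then NADPH regeneration added for 1 h at room temperature. Detection reagent added for 20 min; luciferin light read as relative luminescence units.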
In general terms: In qHTS, concentration-response curves come from the screen itself.
As for `O=C(Nc1nc2ccccc2n1CCc1ccccc1)c1ccccc1`, the “activity change, negative = inhibition” value was -4.16%.
Turning to `O=C(CCCCN1CCOCC1)Nc1ccc(-c2cccnc2)cc1`, the Potency was 6.01 µM (active).
The same measure, in the same setting: next, `CCOc1ccc(NC(=S)N2CCC(C(O)(c3ccccc3)c3ccccc3)CC2)cc1`: 2.68 µM (active).
Regarding `Cc1cc(Nc2ncc3cc(-c4c(Cl)cccc4Cl)c(=O)n(C)c3n2)ccc1F`, the “activity change, negative = inhibition” value was -27.6%.
With `NCc1ccc(Nc2ncc(F)c(Nc3ccccc3)n2)cc1`, the Potency was 15.1 µM (active).
With `CC(C)[C@@H](CS(=O)(=O)C(C)C)N1C(=O)[C@@](C)(CC(=O)O)C[C@H](c2cccc(Cl)c2)[C@H]1c1ccc(Cl)cc1`, the “activity change, negative = inhibition” value is 1.05%.
Still for that read-out and setting: next, `CCCN1CCN(c2ccc(C(=O)NC3(C(=O)NCC#N)CCCCC3)cc2)CC1`: 8.9%.
As to `c1ccc(N2CCN(CCc3nn[nH]n3)CC2)cc1`, the “activity change, negative = inhibition” value is 5.33%.
Same read-out and setting: next, `Cn1c2ccc(F)cc2c2c(C(=O)N3CCCC3)cn(-c3ccccc3)c(=O)c21`: -8.77%; `CC(NC(=O)C(O)C(C)C)C(=O)NC1C(=O)N(C)CCc2ccccc21` (stereo unspecified): -1.81%; `CCO[C@@H]1OC(=O)C[C@@H]1NC(=O)[C@@H]1CCCN1C(=O)[C@@H](NC(=O)c1ccc(N)c(Cl)c1)C(C)(C)C`: 7.55%.
`COc1ccccc1Oc1ccc(N(Cc2cccnc2)S(=O)(=O)CC(F)(F)F)cc1`: the Potency is 13.5 µM (active).
On to `CCc1cc(CN2CC(C(=O)O)C2)sc1-c1noc(-c2ccc(Oc3ccccc3)cc2)n1`, for which the “activity change, negative = inhibition” value was -24.1% [at 23.9 µM].
In the case of `CC(C)(C)c1cc(Br)cc([C@H](CC(=O)O)NC(=O)CNC(=O)c2cc(O)cc(NC3=NCC(O)CN3)c2)c1` (stereo partly specified), the “activity change, negative = inhibition” value is -3.93%.
On to `COc1cc(N2CCOCC2)ccc1Nc1ncc(Cl)c(Nc2ccccc2NS(C)(=O)=O)n1`, for which the Potency was 15.1 µM (active).
In the case of `COc1ccc(Oc2cc(C)c(-c3csc(NC(=O)c4ccncc4)n3)c(C)c2)cc1`, the Potency is 3.01 µM (active).
For `COc1cccc(C(=O)N2CCN(C(=O)COc3cccc(C)c3)CC2)c1OC`, the “activity change, negative = inhibition” value was 5.33%.
For the compound `CCNC(=O)Nc1ncc(-c2cc(-c3c(C)cc(OC)cc3C)nc(-c3cnccn3)n2)s1`, the Potency is 8.49 µM (active).
On to `N#Cc1ccc(C(=O)N2CCC3(CC2)N=C(N)c2c(F)ccc(F)c2N3)cn1`, for which the Potency was 15.1 µM (active).
Turning to `COc1ccc(-c2ccc3c(N4CCOCC4)nc(N4CC(C)OC(C)C4)nc3n2)cc1CO` (stereo unspecified), the “activity change, negative = inhibition” value was -2.98%.
On to `O=C(NCc1ccccn1)Nc1nnc(-c2ccco2)o1`, for which the “activity change, negative = inhibition” value was 7.96%.
For `NC1CCC(Nc2cc(-c3cccc(NCc4cccc(F)c4)n3)c(Cl)cn2)CC1` (stereo unspecified), the Potency is 15.1 µM (active).
On the same count and under the same terms, next, `CNC(=O)c1ccccc1Nc1nc(Nc2ccc3c(c2OC)CCCC(N2CCN(CCO)CC2)C3)ncc1Cl` (stereo unspecified): 15.1 µM (active); `O=C1CC2(CCCC2)[C@H](O)C(=O)N1CCCCN1CCN(c2ncccn2)CC1`: 12 µM (active); `Cc1ccccc1-n1c([C@H](C)Nc2nc(N)nc3nc[nH]c23)nc2cccc(C)c2c1=O`: 16.9 µM (active).
Turning to `Cn1c(=O)n(-c2ccc(C(C)(C)C#N)cc2)c2c3cc(C#Cc4cccnc4)ccc3ncc21`, the “activity change, negative = inhibition” value was -3.55% [at 23.9 µM].

Another experiment has as its target Cytochrome P450 2C9 (Homo sapiens) (UniProt P11712). The experiment is described as follows: Cytochrome P450 family 2 subfamily C member 9 (CYP2C9) small molecule antagonists: luciferase biochemical (cell-free) qHTS assay (AID 1645842). Conditions: P450-Glo CYP2C9 enzyme assay, luciferin luminescence; series mostly up to 57.4 µM; activity change, negative = inhibition: at the top concentration. Summed up: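 Luminescence, after 20 min with luciferin detection reagent, reflected CYP2C9 turnover during a 1 h NADPH-driven reaction at 37C. Enzyme-substrate mix contained 0.4% bovine serum albumin and was preincubated with compound 10 min at room temperature.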
As to `NC(=O)c1cccc2cn(-c3ccc(C4CCCNC4)cc3)nc12` (stereo unspecified), the “activity change, negative = inhibition” value was 11%.
`CN1CCN(Cc2ccc(-c3cnc4[nH]cc(-c5ccc6[nH]ccc6c5)c4c3)cc2)CC1`: the Potency is 12 µM (active).
With `Cc1cccc(Oc2cnc(=O)[nH]c2)c1`, the “activity change, negative = inhibition” value was -2.38%.
As for `CC(C)CCC(=O)CC1c2ccccc2C(=O)N1c1ccc2ccc(Cl)nc2n1` (stereo unspecified), the Potency was 1.51 µM (active).
As for `O=C(Nc1ccc(S(=O)(=O)Nc2nccs2)cc1)C(c1ccccc1)c1ccccc1`, the Potency was 0.674 µM (active).
Regarding `COCCOc1ccc(N2CCN(CCn3ncc4c3nc(N)n3nc(-c5ccco5)nc43)CC2)cc1`, the “activity change, negative = inhibition” value was -9.23%.
As for `O=C(NCc1cccc(O)c1)Nc1nc(-c2ccncc2)cs1`, the Potency was 0.301 µM (active).
Still for that read-out and setting: next, `CCN1CCN(Cc2ccc(NC(=O)c3ccc(C)c(/C=C/c4cnc5[nH]ccc5c4OC)c3)cc2C(F)(F)F)CC1`: 12 µM (active).
In the case of `C[C@@H]1CN(Cc2ccccc2)C[C@H]1c1nc2c(cnn2C2CCOCC2)c(=O)[nH]1`, the “activity change, negative = inhibition” value was 4.95%.
Turning to `CNCc1ccc(-c2cc(-c3nc(-c4ccc(S(=O)(=O)C(C)C)cc4)cnc3N)on2)cc1`, the Potency was 2.13 µM (active).
For `CNC(=S)NS(=O)(=O)c1cc(CCNC(=O)c2cc(Cl)ccc2OC)ccc1OC`, the Potency is 6.74 µM (active).
Same read-out and setting: next, `Cc1onc(C(=O)N2CCN(C(c3ccc(Cl)cc3)c3ccc(Cl)cc3)CC2)c1[N+](=O)[O-]`: 5.35 µM (active); `CC(C)(C)c1ccc(S(=O)(=O)NCc2ccc(C(=O)Nc3cccnc3)cc2)cc1`: 12 µM (active).
As for `CN1CCc2nc(C(=O)N[C@@H]3C[C@@H](C(=O)N(C)C)CC[C@@H]3NC(=O)C(=O)Nc3ccc(Cl)cn3)sc2C1`, the “activity change, negative = inhibition” value was -27.7%.
As for `O=C(Nc1nc2ccccc2n1CCc1ccccc1)c1ccccc1`, the Potency is 8.49 µM (active).
As for `O=C(CCCCN1CCOCC1)Nc1ccc(-c2cccnc2)cc1`, the “activity change, negative = inhibition” value was -23.8%.
Turning to `CCOc1ccc(NC(=S)N2CCC(C(O)(c3ccccc3)c3ccccc3)CC2)cc1`, the Potency is 9.52 µM (active).
On to `Cc1cc(Nc2ncc3cc(-c4c(Cl)cccc4Cl)c(=O)n(C)c3n2)ccc1F`, for which the Potency was 6.74 µM (active).
The same measure, in the same setting: as for `NCc1ccc(Nc2ncc(F)c(Nc3ccccc3)n2)cc1`, the figure is 6.74 µM (active); as for `CC(C)[C@@H](CS(=O)(=O)C(C)C)N1C(=O)[C@@](C)(CC(=O)O)C[C@H](c2cccc(Cl)c2)[C@H]1c1ccc(Cl)cc1`, 15.1 µM (active).
In the case of `CCCN1CCN(c2ccc(C(=O)NC3(C(=O)NCC#N)CCCCC3)cc2)CC1`, the “activity change, negative = inhibition” value is 3.71%.
`c1ccc(N2CCN(CCc3nn[nH]n3)CC2)cc1`: the Potency is 9.52 µM (active).
On the same count and under the same terms, as for `Cn1c2ccc(F)cc2c2c(C(=O)N3CCCC3)cn(-c3ccccc3)c(=O)c21`, the figure is 1.51 µM (active).
For `CC(NC(=O)C(O)C(C)C)C(=O)NC1C(=O)N(C)CCc2ccccc21` (stereo unspecified), the “activity change, negative = inhibition” value is 5.56%.
In the case of `CCO[C@@H]1OC(=O)C[C@@H]1NC(=O)[C@@H]1CCCN1C(=O)[C@@H](NC(=O)c1ccc(N)c(Cl)c1)C(C)(C)C`, the “activity change, negative = inhibition” value was -28.7%.
Regarding `COc1ccccc1Oc1ccc(N(Cc2cccnc2)S(=O)(=O)CC(F)(F)F)cc1`, the Potency was 1.9 µM (active).
As for `CCc1cc(CN2CC(C(=O)O)C2)sc1-c1noc(-c2ccc(Oc3ccccc3)cc2)n1`, the “activity change, negative = inhibition” value was -6.59% [at 23.9 µM].
On to `CC(C)(C)c1cc(Br)cc([C@H](CC(=O)O)NC(=O)CNC(=O)c2cc(O)cc(NC3=NCC(O)CN3)c2)c1` (stereo partly specified), for which the “activity change, negative = inhibition” value was 11.5%.
As for `COc1cc(N2CCOCC2)ccc1Nc1ncc(Cl)c(Nc2ccccc2NS(C)(=O)=O)n1`, the “activity change, negative = inhibition” value was 15.4%.
With `COc1ccc(Oc2cc(C)c(-c3csc(NC(=O)c4ccncc4)n3)c(C)c2)cc1`, the Potency is 4.77 µM (active).
Still for that read-out and setting: as for `COc1cccc(C(=O)N2CCN(C(=O)COc3cccc(C)c3)CC2)c1OC`, the figure is 21.3 µM (active); as for `CCNC(=O)Nc1ncc(-c2cc(-c3c(C)cc(OC)cc3C)nc(-c3cnccn3)n2)s1`, 3.79 µM (active).
For the compound `N#Cc1ccc(C(=O)N2CCC3(CC2)N=C(N)c2c(F)ccc(F)c2N3)cn1`, the “activity change, negative = inhibition” value is -13.4%.
Take `COc1ccc(-c2ccc3c(N4CCOCC4)nc(N4CC(C)OC(C)C4)nc3n2)cc1CO` (stereo unspecified): the Potency is 6.74 µM (active).
With `O=C(NCc1ccccn1)Nc1nnc(-c2ccco2)o1`, the “activity change, negative = inhibition” value is -3.48%.
On to `NC1CCC(Nc2cc(-c3cccc(NCc4cccc(F)c4)n3)c(Cl)cn2)CC1` (stereo unspecified), for which the Potency is 2.13 µM (active).
On to `CNC(=O)c1ccccc1Nc1nc(Nc2ccc3c(c2OC)CCCC(N2CCN(CCO)CC2)C3)ncc1Cl` (stereo unspecified), for which the “activity change, negative = inhibition” value was -15.5%.
For `O=C1CC2(CCCC2)[C@H](O)C(=O)N1CCCCN1CCN(c2ncccn2)CC1`, the Potency was 10.7 µM (active).
In the case of `Cc1ccccc1-n1c([C@H](C)Nc2nc(N)nc3nc[nH]c23)nc2cccc(C)c2c1=O`, the Potency is 1.34 µM (active).
The same measure, in the same setting: next, `Cn1c(=O)n(-c2ccc(C(C)(C)C#N)cc2)c2c3cc(C#Cc4cccnc4)ccc3ncc21`: 0.522 µM (active).

These data come from PubChem BioAssay (NCATS).
